Sampled rows, rich in hits. Any-hit rate of the full collection: about 2.6%.
IEC-6 cytotox – kills IEC-6 intestinal cells in KLF5 counter-screen | inhibition, % at 5 µM | IEC-6 cytotoxicity, luminescence viability | 0.78% of 290,000 active;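 further: 0% = plate median of test compound wells and 100% = cytotoxic reference compound wells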
GPR7 antag – human neuropeptides B/W receptor 1 antagonism; AID 1861; 1.1% of 290,000 active; GPR7-expressing cells, fluorescence antagonist assay; inhibition, % at 4.4 µM; P48145; in the data active means inhibition above about 16%, passing the limit was not always enough;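 further: cells stimulated with the agonist NPW; 0% = agonist with vehicle and 100% = vehicle without agonist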
Target sequence (P48145 whole entry, looked up): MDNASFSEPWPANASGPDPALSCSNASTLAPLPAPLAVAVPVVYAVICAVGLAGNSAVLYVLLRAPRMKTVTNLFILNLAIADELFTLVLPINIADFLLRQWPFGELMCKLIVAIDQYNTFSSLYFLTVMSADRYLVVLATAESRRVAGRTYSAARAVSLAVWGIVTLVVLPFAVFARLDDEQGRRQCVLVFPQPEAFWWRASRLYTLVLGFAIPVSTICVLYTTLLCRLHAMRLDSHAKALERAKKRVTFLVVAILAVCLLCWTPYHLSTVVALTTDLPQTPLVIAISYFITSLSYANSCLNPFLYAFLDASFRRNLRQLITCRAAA
Ba/F3 V617F tox – reduce viability of Ba/F3 cells dependent on JAK2V617F; 1.1% of 220,000 active; Ba/F3 EpoR-JAK2V617F viability, ATP luminescence; inhibition, % at 5.6 µM;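 active means inhibition above the campaign mean plus 3 SD over all tested compounds, cut at about 24% in these data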;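 further: cytokine-independent growth of Ba/F3 cells driven by EpoR plus mutant JAK2; 0% = DMSO-treated cells and 100% = JAK inhibitor I control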
BaF3 parental – reduces parental Ba/F3 cell viability, JAK2V617F counter-screen | inhibition, % at 5.6 µM | 1.1% of 220,000 active | AID 1486 | CellTiter-Glo ATP luminescence;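 active means inhibition above a per-campaign cutoff, the mean inhibition of all tested compounds plus 3 SD, cut at about 27% in these data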;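 further: 0% = DMSO wells and 100% = JAK Inhibitor I control wells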
DNA FID counter – fluorescent intercalator displacement, NS3 helicase counter-screen; 0.17% of 290,000 active; inhibition, % at 7.9 µM; DNA fluorescent intercalator displacement, fluorescence; AID 1845; in the data active means inhibition above about 37%;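 further: 0% = vehicle and 100% = reference compound; higher means more ethidium bromide displaced from hairpin DNA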
KLF5 inhibitor – kruppel-like factor 5 inhibition | DLD-1 KLF5 promoter-luciferase reporter, luminescence | inhibition, % at 5 µM | 0.23% of 290,000 active;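 active means inhibition above a per-plate limit of that plate's mean compound inhibition plus 3 SD, cut at about 60% in these data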;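 further: 0% = DMSO wells and 100% = LY294002 at 200 µM; higher means less KLF5 promoter-driven luciferase light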
IEC-6 cytotox cf – IEC-6 cytotoxicity, confirmation assay; shares compounds with IEC-6 cytotox; IEC-6 rat intestinal epithelial viability, luminescence; inhibition, % at 5 µM; 63% of 1,900 active;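 further: 0% = vehicle and 100% = reference cytotoxic drug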
* = called active by the depositor; . = not tested or not shown. Unless noted, no stated cut-off is given here; in the data, active means inhibition above about 22%; inactive means the rest.

SMILES | IEC-6 cytotox | GPR7 antag | Ba/F3 V617F tox | BaF3 parental | DNA FID counter | KLF5 inhibitor | IEC-6 cytotox cf
CCOc1cc(C2C3=C(CC(C)(C)CC3=O)N(CCOC)C3=C2C(=O)CC(C)(C)C3)ccc1O | -3.0 | -7.2 | . | . | -36.2 | -31.1 | .
CC1=C(C(=O)OCc2ccc3c(c2)OCO3)C(c2ccc(F)cc2)NC(=O)N1 (configuration not stated) | 38.4* | -8.5 | 51.6* | 31.5* | -25.7 | 41.0 | 46.7*
COc1ccc2nc(NC(=O)c3ccc(NC(=O)C4CCCO4)cc3)sc2c1 (configuration not stated) | -6.4 | -3.1 | . | . | -8.3 | -0.1 | .
COc1ccc(OC)c(NC(=O)c2nc(S(=O)(=O)Cc3ccccc3)ncc2Cl)c1 | 75.1* | 1.2 | . | . | -27.8 | 44.8 | 6.0
COc1cc(C(=O)Nc2ccc(NC(=O)C3CC3)nc2)cc(OC)c1OC | 95.1* | -13.7 | 0.5 | 7.8 | -12.4 | -10.7 | 9.8
CC(C)(C)NC(=O)C(c1ccncc1)N(Cc1ccco1)C(=O)c1ccc(-c2ccccc2)[nH]1 (configuration not stated) | -7.9 | -6.7 | 1.0 | 6.8 | -18.5 | -11.0 | .
CCCCn1c(=O)[nH]c(=O)c2c1nc(Cn1ncc(Cl)c(Cl)c1=O)n2CCC | 101.7* | -8.9 | . | . | -30.9 | 49.6 | 28.1*
COc1ccc(S(=O)(=O)N2CC(C(=O)O)Oc3ccccc32)cc1 (configuration not stated) | -9.8 | 6.3 | . | . | -11.2 | -57.7 | .
COc1ccc(S(=O)(=O)N2CCC(NC(=O)C3CCCCC3)CC2)cc1 | 0.6 | -9.8 | . | . | -23.1 | -2.8 | .
COc1ccc(NC(=O)c2nc(S(=O)(=O)Cc3cccc(C)c3)ncc2Cl)c(OC)c1 | 65.7* | 0.9 | . | . | -8.2 | 24.4 | 20.1
CCOC(=O)c1[nH]c(C)c(C(=O)Nc2ccccc2C)c1C | 56.1* | 3.0 | 71.0* | 66.5* | -6.0 | 47.3 | 51.1*
O=C(N/N=C/c1cccnc1)c1cc(-c2ccc(Br)cc2)nc2ccccc12 | 25.7* | -15.7 | . | . | -12.9 | 11.4 | 20.8
CC(C)(C)NC(=O)COC(=O)c1ccccc1Nc1ccc(SC(F)F)cc1 | 37.9* | 6.0 | -1.0 | 3.8 | -21.8 | -69.5 | 31.1*
CCCCn1c(N)c(Sc2ccc(Cl)cc2)c(=O)[nH]c1=O | -2.9 | -2.4 | -0.6 | 7.1 | 2.2 | -7.7 | .
Cc1c(NC=C(C#N)C#N)c(=O)n(-c2ccccc2)n1C | -3.1 | 8.6 | -0.5 | 1.6 | -0.5 | -25.5 | .
CCC1(C(=O)c2ccccc2)C2c3cc(Br)ccc3OC(=O)C21C(=O)N1CCOCC1 (configuration not stated) | -4.2 | -11.8 | -1.0 | -0.9 | -40.0 | 1.2 | .
COc1cccc(C(=O)Nc2ccc3c(cc2=O)[C@@H](NC(C)=O)CCc2cc(OC)c(OC)c(OC)c2-3)c1 | 46.3* | 13.3 | . | . | -37.5 | -5.7 | 38.9*
CCN1/C(=C/C=C/c2oc3ccc(-c4ccccc4)cc3[n+]2CC)Oc2ccc(-c3ccccc3)cc21 | 61.4* | 97.8* | 99.8* | 78.2* | -155.8 | 14.7 | 4.6
C=CCN1C(=O)/C(=C\C=C2\N(C)c3ccccc3C2(C)C)SC1=S | 6.0 | -4.1 | -1.1 | 0.2 | -5.9 | -1.5 | .
O=C(Nc1ccc2nc3n(c(=O)c2c1)CCCCC3)c1cc([N+](=O)[O-])ccc1F | 62.4* | 7.2 | . | . | 1.5 | 9.7 | 15.7
Clc1ccccc1Cn1nc(-c2ccccc2)nc1-c1ccccc1 | -1.2 | -10.4 | 3.1 | 6.3 | -3.2 | -13.8 | .
O=C(CC(=O)NCc1ccc(Cl)cc1)NCc1ccc(Cl)cc1 | 4.0 | 0.5 | . | . | -9.6 | -19.0 | .
C=CCNc1nc(N)c(C(=O)Nc2cc(C)on2)s1 | -0.4 | 0.6 | -0.1 | 4.2 | 19.1 | -65.3 | .
CCOc1ccc(-c2csc(N)c2C(=O)OC)cc1 | 6.4 | 9.5 | 4.9 | 4.9 | -11.8 | -6.9 | .
Cc1cc(C)cc(NC(=O)NCc2c(-c3ccccc3)noc2C)c1 | -1.9 | -1.1 | 1.1 | -3.9 | -15.9 | -16.5 | .
CSCCOC(=O)C1=C(C)NC(=O)NC1c1ccc2c(c1)OCO2 (configuration not stated) | 5.3 | -7.4 | . | . | -6.4 | -8.2 | .
Clc1ccc2c(NCc3cccs3)ncnc2c1 | 4.7 | 16.4 | . | . | -4.3 | -11.2 | .
COc1ccc(-[n+]2c(C)cc(/C=C3\Sc4ccccc4N3C)cc2C)cc1 | 31.9* | 30.9* | 100.7* | 96.9* | 2.7 | 15.8 | 65.3*
CCOc1ccc(-c2cc(C(=O)N/N=C(\C)c3cccnc3)c3ccccc3n2)cc1 | 36.2* | -13.2 | . | . | -25.4 | -19.4 | 10.7

From PubChem
